Inconclusive results are not listed. The source made the active and inactive calls. Rule for the calls: active = hit-call score of the fitted dose curve at least 0.9, where 1 is the maximum; inconclusive = response in the unintended direction; inactive = score below 0.9.

Read-out in the experiment: ABC Transporter (ABCB1), ABCB1 (gene 5243)
The experiment in a line: CLD_ABCB1_48hr: CellzDirect (CLD) Gene Expression Assay for ABC Transporter (ABCB1) at 48 hours (AID 2283695).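 For AC50: potency for induction meaning increase of mRNA over DMSO vehicle.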 The procedure:
CLD_48hr is a cell-based, multiplexed-readout assay that uses hepatocyte, a human liver primary cell, with measurements taken at 48 hours after chemical dosing in a 96-well plate.CLD_ABCB1_48hr is one of 16 assay component(s) measured or calculated from the CLD_48hr assay. It is designed to make measurements of mRNA induction, a form of inducible reporter, as detected with chemiluminescence signals by Quantitative Nuclease Protection Assay (qNPA) technology.Data from the assay component CLD_ABCB1_48hr was analyzed at the endpoint, CLD_ABCB1_48hr, in the positive analysis fitting direction relative to DMSO as the negative control and baseline of activity. Using a type of inducible reporter, gain-of-signal activity can be used to understand changes in the reporter gene as they relate to the gene ABCB1. Furthermore, this assay endpoint can be referred to as a primary readout. To generalize the intended target to other relatable targets, this assay endpoint is annotated to the transporter intended target family, where subfamily is ABC transporter.
Human hepatocyte cultures were treated daily for two consecutive days with fresh dosing solutions containing appropriate concentrations of the 320 ToxCast chemicals (chemical identities were blinded to CellzDirect and other ToxCast collaborators), vehicle control (0.2% DMSO), and positive control inducers as summarized in Table 1. Due to the large number of treatment groups and chemicals examined, the ToxCast chemicals were divided into two groups (spanning two independent cultures of hepatocytes from separate donor preparations (Hu778: ToxCast plates 1 and 2; Hu776: ToxCast plates 3 and 4). Each preparation of human hepatocyte cultures was treated with respective vehicle control, medium only control, set of six positive controls/reference chemicals for the five hepatic receptor pathways, and a subset of eight of the ToxCast chemicals (indoxacarb, pyrithiobac-sodium, norflurazon, cyhalofop-butyl, methomyl, thiram, acetochlor, and propiconazole). These replicate data, coupled with internal replicates designed within the blinded ToxCast chemical library, provided additional data to evaluate interindividual differences between hepatocyte preparations and their potential impact on chemical profiles.Cell morphology and integrity were evaluated using phase-contrast microscopy as an indicator of hepatocyte cell health (Tyson & Green, 1987). Cultures for each treatment group (i.e., media, vehicle [0.2% DMSO], positive control inducers [multiple concentrations], and the ToxCast chemicals [multiple concentrations]) were observed and cell morphology was assessed relative to vehicle control cultures at each harvest time point (0, 6, 24, or 48 h). […] Images were evaluated at the conclusion of the study to assess changes in cell integrity and account for the effects of chemical exposure on uncharacteristic changes in concentration-dependent gene expression profiles. The results from these determinations of apparent cytotoxicity were annotated (yes/no) alongside the corresponding qNPA data for reference.At the conclusion of each treatment period, hepatocyte cultures (96-well) were washed with 1 volume of HBSS, lysed by addition of 25 ul ArrayPlate lysis buffer (HTG, Tucson, AZ), and 70 ul/well of Denaturation Oil, denatured by incubation at 95C for 10 min, and frozen at approximately -70C until analysis by nuclease protection assay (qNPA) (Roberts et al., 2007). For qNPA analysis, cell lysates were thawed at 50C for approximately 30 min, qNPA probes were added, and samples were incubated at 95C for 10 min to begin the detection process by denaturing the target RNA, dissociating the duplexes and secondary structure hybridization. At the conclusion of the hybridization period, S1 nuclease reagent was added to each sample to digest all nonprotected nucleotides at 50C for 60-90 min. […]
Regarding `CCOP(=S)(OCC)Oc1nc(Cl)n(C(C)C)n1`, the result was inactive.
Still for that read-out and setting: the same measure for `Clc1nc(Cl)nc(Nc2ccccc2Cl)n1`: “inactive”; for `CCCCC(C#N)(Cn1cncn1)c1ccc(Cl)cc1` (stereo not given): “inactive”; for `CC1(C)CON(Cc2ccccc2Cl)C1=O`: “inactive”.
For the compound `OC(c1ccc(Cl)cc1)(c1ccc(Cl)cc1)C(Cl)(Cl)Cl`, the result was inactive.
The same measure, in the same setting: as for `CNC(=O)N(C)c1nnc(C(C)(C)C)s1`, the entry is “inactive”; as for `Cc1c(COC(=O)[C@@H]2[C@H](/C=C(\Cl)C(F)(F)F)C2(C)C)cccc1-c1ccccc1`, “inactive”.
Turning to `CCCCC(O)(Cn1cncn1)c1ccc(Cl)cc1Cl` (stereo not given), the AC50 is 31.9 µM (active).
As to `CCOc1nc(F)cc2nc(S(=O)(=O)Nc3c(Cl)cccc3Cl)nn12`, the call was inactive.
The same measure, in the same setting: the same measure for `O=C(Nc1ccccc1-c1ccc(Cl)cc1)c1cccnc1Cl`: “inactive”; for `CC(C)N1C(=O)c2ccccc2NS1(=O)=O`: “inactive”; for `CCSC(=O)N1CCCCCC1`: “inactive”.
Still for that read-out and setting: the same measure for `Cc1nc(N(C)C)nc(OC(=O)N(C)C)c1C`: “inactive”.
Still for that read-out and setting: as for `CCCC(=NOCC)C1=C(O)CC(CC(C)SCC)CC1=O` (stereo not given), the entry is “inactive”; as for `CCCCOCN(C(=O)CCl)c1c(CC)cccc1CC`, “inactive”.
In the case of `CCN(CC)C(=O)C(C)Oc1cccc2ccccc12` (stereo not given), the outcome was inactive.
Still for that read-out and setting: as for `COC(=O)c1c(C(F)F)nc(C(F)(F)F)c(C2=NCCS2)c1CC(C)C`, the entry is “inactive”; as for `CC1(C)CCC(=Cc2ccc(Cl)cc2)C1(O)Cn1cncn1` (stereo not given), “inactive”; as for `CO/N=C(/C1=NOCCO1)c1ccccc1Oc1ncnc(Oc2ccccc2Cl)c1F`, “inactive”.
On to `COC(=O)NC(=S)Nc1ccccc1NC(=S)NC(=O)OC`, for which the call was inactive.
The same measure, in the same setting: as for `Nc1c(Cl)c(F)nc(OCC(=O)O)c1Cl`, the entry is “inactive”.
On the same count and under the same terms, the same measure for `COc1ccc(-c2ccccc2)cc1NNC(=O)OC(C)C`: “inactive”; for `CCOc1cc(C(C)(C)C)ccc1C1COC(c2c(F)cccc2F)=N1` (stereo not given): “inactive”; for `COP(=O)(OC)O/C(C)=C/C(=O)N(C)C`: “inactive”.
On the same count and under the same terms, the same measure for `COP(=S)(OC)Oc1ccc([N+](=O)[O-])c(C)c1`: “inactive”; for `CC1(C)C(C(=O)OC(C#N)c2cccc(Oc3ccccc3)c2)C1(C)C` (stereo not given): “inactive”.
For `CC1(C)C(C=C(Cl)Cl)C1C(=O)OC(C#N)c1cccc(Oc2ccccc2)c1` (stereo not given), the compound was called inactive.
The same measure, in the same setting: as for `CC(C)C1(C)N=C(c2ncccc2C(=O)O)NC1=O` (stereo not given), the entry is “inactive”; as for `N#CN=C1SCCN1Cc1ccc(Cl)nc1`, “inactive”.
Same read-out and setting: the same measure for `COP(=S)(OC)SCn1nnc2ccccc2c1=O`: “inactive”; for `CC(C)Nc1nc(Cl)nc(NC(C)C)n1`: “inactive”.
The same measure, in the same setting: as for `COCC(C)N(C(=O)CCl)c1c(C)csc1C` (stereo not given), the entry is “inactive”; as for `C=CCOC(=O)C(C)(C)OC(=O)c1cc(-n2c(=O)cc(C(F)(F)F)n(C)c2=O)ccc1Cl`, “inactive”.
With `Cn1c(-c2ccccc2)cc(-c2ccccc2)[n+]1C`, the compound was called inactive.
Regarding `CS(=O)(=O)c1ccc(C(=O)C2C(=O)CCCC2=O)c([N+](=O)[O-])c1`, the outcome was inactive.
The same measure, in the same setting: the same measure for `CCCN(CC)CC1COC2(CCC(C(C)(C)C)CC2)O1` (stereo not given): “inactive”; for `CS(=O)(=O)c1cc(C(F)(F)F)ccc1C(=O)c1cnoc1C1CC1`: “inactive”.
The same measure, in the same setting: the same measure for `COc1cc(OC)nc(NC(=O)NS(=O)(=O)c2ncccc2OCC(F)(F)F)n1`: “inactive”.
In the case of `CC(C)N1C(=O)N(c2ccccc2)CSC1=NC(C)(C)C`, the outcome was inactive.
Same read-out and setting: the same measure for `COCC(=O)N(c1c(C)cccc1C)C(C)C(=O)OC` (stereo not given): “inactive”.
